Experimental data: PubChem BioAssay (Tox21)
Records with an inconclusive call do not appear. A number with no mark means an inactive call. Activity calls are given as the source filed them. Calls come from the whole dose curve.

Biological target: 5-hydroxytryptamine receptor 2A (Homo sapiens) (UniProt P28223)
Experiment: 5-hydroxytryptamine receptor 2A (HTR2A) small molecule antagonists, cell-based qHTS assay (AID 1963586); note: nearly all actives have a fitted effect of over 45% in size
Settings: HTR2A-CHO cells, DOI-induced calcium flux, fluorescence; series mostly up to 61.5 µM; activity, negative = inhibition: at the top concentration
From the text: National Center for Advancing Translational Sciences [NCATS]
Division of Preclinical Innovation [DPI]
U.S. Environmental Protection Agency [EPA]
National Institutes of Environmental Health Sciences [NIEHS]
National Toxicology Program [NTP]
U.S. Food and Drug Administration [FDA]
The HTR2A receptor is a subtype of the 5-HT2 receptor that belongs to the serotonin receptor family and is a G protein-coupled receptor (GPCR). The HTR2A-CHO cell line stably expressing human 5-hydroxytryptamine receptor 2A (HTR2A) can be used for screening antagonists of interactions between 5-HT2 and its ligands. The HTR2A-CHO calcium flux assay is a homogeneous fluorescence-based assay for detecting the intracellular calcium level using FDSS kinetic plate reader system.
Tox21 Assay Protocol Summary:
HTR2A-CHO cells were dispensed at 2000 cells/3uL/well in 1536-well black-clear bottom plates using a Multidrop Dispenser. After the assay plates were incubated at a 37 C/5% CO2 incubator for 18 h, 3 uL of Dye Loading Buffer was transferred to the assay plate by a Flying Reagent Dispenser. The assay plates were incubated at 37 C for 1h. For antagonist mode, 23 nL of compounds dissolved in DMSO, positive controls or DMSO only was transferred to the assay plate by a pin tool. After 5 min incubation at room temperature, 1.5 uL of 4-Iodo-2,5-dimethoxy-alpha-methylbenzeneethanamine hydrochloride (DOI) at 4nM was added to each well. The fluorescence intensity in the plates was measured using FDSS 7000EX kinetic plate reader for 3 min at 1 sec intervals.
% is set by controls: 0 for no effect and ±100 for the full control effect; potency is the fitted concentration of half-maximal effect.

Sequence of 5-hydroxytryptamine receptor 2A (Homo sapiens) (P28223 whole entry, looked up): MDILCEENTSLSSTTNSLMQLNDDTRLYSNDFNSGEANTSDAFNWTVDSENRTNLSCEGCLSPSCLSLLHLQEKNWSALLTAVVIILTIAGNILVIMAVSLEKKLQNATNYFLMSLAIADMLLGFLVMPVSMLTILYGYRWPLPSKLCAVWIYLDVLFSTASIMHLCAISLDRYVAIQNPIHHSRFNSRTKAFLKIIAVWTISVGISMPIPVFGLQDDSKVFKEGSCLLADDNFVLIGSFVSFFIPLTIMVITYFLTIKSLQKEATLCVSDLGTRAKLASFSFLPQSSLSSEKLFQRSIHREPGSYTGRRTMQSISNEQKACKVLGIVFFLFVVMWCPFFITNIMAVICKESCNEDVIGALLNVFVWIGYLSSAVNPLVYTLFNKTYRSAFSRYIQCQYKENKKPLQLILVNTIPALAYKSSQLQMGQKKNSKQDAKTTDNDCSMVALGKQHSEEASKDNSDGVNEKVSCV

Structure (SMILES)	activity, negative = inhibition	Potency
CCCCCCCCCC#N	2.9%	
Cc1cscn1	2.94%	
CCC(C)(C)C(=O)O	2.07%	
CCCCCCCCCCCC(=O)Cl	2.99%	
CCC(C)CCCC(C)(C)O (stereo not given)	32%	
CS(=O)(=O)c1ccc([C@@H](C[C@H]2CCC(=O)C2)C(=O)Nc2cnccn2)cc1Cl	8.48%	
CCCCCCCCCCOS(=O)(=O)O	4.16%	
C/C=C/C=C/CCCCCCCO	-3.12%	
CCOc1ccc([N+](=O)[O-])cc1	-9.69%	
CCCCCCCCCCCCOC(=O)c1ccc(O)cc1	0.743%	
Cc1c(C(=O)NCCO)[n+](=O)c2ccccc2n1[O-]	1.04% [at 28.5 µM]	
NC(=O)c1ccccc1[N+](=O)[O-]	-8.15%	
Oc1ccc(C2CNCCc3c2cc(O)c(O)c3Cl)cc1 (stereo not given)		0.259 µM (active)
CC(=O)Oc1cc2c(s1)CCN(C(C(=O)C1CC1)c1ccccc1F)C2 (stereo not given)	-0.381% [at 28.5 µM]	
Cc1c(N=C=O)cccc1N=C=O	-13.5%	
COc1ccccc1N1CCN(CC(O)COc2cc(OC)c(OC)c(OC)c2)CC1 (stereo not given)	-17% [at 28.5 µM]	
Cc1oc(-c2ccccc2)nc1CCC(=O)c1ccc(CC2SC(=O)NC2=O)cc1 (stereo not given)	-9.8% [at 28.5 µM]	
Cc1ccc(C(=O)Oc2ccc(C(O)CNC(C)(C)C)cc2OC(=O)c2ccc(C)cc2)cc1 (stereo not given)	49.6% [at 28.5 µM]	
O=C(Cn1ccnc1[N+](=O)[O-])NCCO	6.31% [at 28.5 µM]	
COc1ccc(/C(C)=C/C(=O)O)c(OC)c1	16.8% [at 28.5 µM]	

Structure (SMILES)	activity, negative = inhibition	Potency
CCCC(=O)OCCC(C)C	89.9%	
CC(=O)c1c(C)cc(C(C)(C)C)cc1C	-3.38%	
CC(CNC1CCCCC1)OC(=O)c1ccccc1 (stereo not given)	35.7% [at 28.5 µM]	
Cc1ccc2c(c1)c1c3n2CCNC3CCC1 (stereo not given)		18.3 µM (active)
CN(C)c1ccc(C(c2ccccc2)c2ccc(N(C)C)cc2)cc1	3.6%	
CC(C)CC(=O)C1C(=O)c2ccccc2C1=O	5.56%	
O=C(COCCOCCOCC(=O)Nc1c(I)cc(I)c(C(=O)O)c1I)Nc1c(I)cc(I)c(C(=O)O)c1I	-23% [at 28.5 µM]	
COC(=O)CS	-20.3%	
COc1cc(C)ccc1O	-4.25%	
C=C(C)CCCC	7.47%	
CC(C)(C#N)Nc1nc(Cl)nc(NC2CC2)n1	0.183%	
CC(C)(C)C(=O)O	-1.03%	
CCOC(=O)CCc1ccccc1	-3.25%	
O=C(/C=C/c1ccc(O)c(O)c1)O[C@@H]1C[C@](O)(C(=O)O)C[C@@H](O)[C@H]1O	1.76%	
O=C(O)Cc1cn(-c2ccccc2)nc1-c1ccc(Cl)cc1	16.4% [at 28.5 µM]	
COC(=O)[C@H]1[C@H]2C[C@@H]3c4[nH]c5cc(OC)ccc5c4CCN3C[C@H]2C[C@@H](OC(=O)COc2ccc(OC)cc2)[C@@H]1OC	2.57% [at 28.5 µM]	
O=C1CCCCCCCCCCOCCCCO1	3.07%	
C1OCOCO1	40.9%	
CCCCCCCCOS(=O)(=O)O	8.49%	
C=CCOc1c(Br)cc(Br)cc1Br	6.6%	
